An excerpt weighted towards active compounds, which were near 2.3% of everything screened.
TDP-43 yeast inh – qHTS of TDP-43 Inhibitors; TDP-43 expressing yeast growth rescue, BacTiter-Glo, 24 h; Potency, µM (doses to about 46.1 µM), most hits filed as activators; actives 1.8% (n = 410,000); AID 652104, 2013; note: nearly all actives have a fitted effect of over 50% in size
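In this qHTS, compounds that restore growth of yeast expressing TDP-43 appear as activators. Cells (OD600=0.02, galactose medium, raffinose-pregrown) are incubated with compound 24 hr at 30 deg C and growth is quantified by BacTiter-Glo.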
aSyn rescue – qHTS of alpha-syn Inhibitors | Potency, µM (highest dose often 46.1 µM), hits mostly activators | actives 0.14% (n = 370,000) | Yeast expressing alpha-synuclein, growth rescue, BacTiter-Glo, 24 h | AID 652106, 2013; note: nearly all actives have a fitted effect of over 65% in size
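Galactose-induced alpha-syn yeast (OD600=0.02, raffinose-pregrown) + pinned cpd, 24 hr, 30 deg C; growth by BacTiter-Glo luminescence. Growth restoration scores as activation.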
Abeta yeast res – qHTS for compounds that reverse cellular toxicity of Amyloid beta (A-beta) peptide in yeast: Primary Screen | yeast expressing A-beta42, growth rescue, OD600, 48 h; response scale: 0% DMSO, 100% iron-clioquinol control | Potency, µM (doses to about 46.1 µM), usual class: activators | actives 0.063% (n = 410,000); note: nearly all actives have a fitted effect of over 55% in size
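Growth rescue measured by 600 nm absorbance after 48 h yeast culture at 30 C with compound. Values normalized between DMSO and an equimolar ferric chloride plus clioquinol control.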
Akt phos inh – HTS Assay for Inhibitors of Akt Phophorylation: Primary Screen. activity change, % for hits at 50 µM. actives 0.32% (n = 360,000). AID 651550, 2012. Neuro2A IGF-stimulated pAkt S473 HTRF, 20 min; hits give low values; in the data active = activity change below about -80%; inconclusive = mostly about -51% to -80%
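Neuro2A cells (4,500/well, DMEM with 0.5% FBS) were treated with compound at a single 50 µM final concentration, stimulated with 6 nM IGF for 20 min at 37 °C, and lysed. Phospho-Akt Ser473 was read by HTRF as 665/615 ratio ×10^4.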
FUS yeast rescue – qHTS for Suppressors of FUS Proteinopathy: Primary screen using FUS-linked yeast assay; S. cerevisiae FUS-expressing, growth rescue, OD600, 24 h; actives 0.24% (n = 390,000); Potency, µM (titrated, usually from 76.6 µM), usual class: activators; AID 1347120, 2019; note: nearly all actives have a fitted effect of over 55% in size
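Restored growth of FUS-toxic S. cerevisiae, read as 600 nm absorbance after 24 h at 30C in galactose medium (starting OD 0.005). Controls CP55940 and DMSO.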
Each line names hits and unclear results; the compound was inactive in the other large screens; ! = not confirmed by another sample. Unless noted, calls come from the whole dose curve; as a rule, active = well fitted curve in the direction sought with a large enough effect; inconclusive = small, poorly fitted or top-dose-only effect, or another doubt; inactive = no such curve, though single readings can be large; an effect the other way counts as inactive or inconclusive.

CCOC(=O)C1CCCN(C(=O)c2sc(-c3ccccc3)nc2C)CC1 (configuration not stated)	none
Cc1cccc(Nc2ncnc3c2cnn3Cc2ccccc2)c1	TDP-43 yeast inh 16µM
CCOC(=O)c1cnc(SC2CCc3ccccc3C2=O)nc1N (configuration not stated)	TDP-43 yeast inh 20µM, FUS yeast rescue inconclusive
Cc1cc(OCc2cc(C(=O)N(C)Cc3ccccn3)no2)cc(C)c1Cl	TDP-43 yeast inh inconclusive, Abeta yeast res inconclusive, FUS yeast rescue inconclusive
Cc1cccc(NC(=O)CSCC(=O)N(C)CCOc2ccc(Cl)cc2)c1	TDP-43 yeast inh 12.6µM
CCCOc1ccc(Nc2nc(SC)ncc2C(=O)OCC)cc1	none (no result: aSyn rescue, Akt phos inh)
O=C(NCCS(=O)(=O)N1CCN(c2ccc(F)cc2)CC1)c1cccc(C(F)(F)F)c1	TDP-43 yeast inh 10µM, Abeta yeast res inconclusive (no result: aSyn rescue, Akt phos inh)
O=C(CSc1nnc(-c2cccs2)o1)Nc1cccc(C(F)(F)F)c1	none (no result: aSyn rescue, Akt phos inh)
Cc1cccc(-c2noc(-c3ccccc3OCC(=O)Nc3ccccc3[N+](=O)[O-])n2)c1	none (no result: aSyn rescue, Akt phos inh)
Cc1cccc(Nc2ncnc3onc(-c4cccc(Cl)c4)c23)c1C	TDP-43 yeast inh 13µM, FUS yeast rescue inconclusive
COc1ccc(N2CCN(C(=O)Cc3c(C(=O)O)c(C)cn3C)CC2)cc1	none (no result: aSyn rescue, Akt phos inh)
Cc1cccc(-n2nc([N+](=O)[O-])c(=NCc3cccnc3)n2O)c1	TDP-43 yeast inh inconclusive
N#C/C(=C\c1ccc[nH]1)Sc1nc2ccccc2s1	TDP-43 yeast inh 22.4µM
O=C(NC1CC1)C1=C[C@@H](c2csc3ccccc23)C[C@@H](OCc2ccc(CO)cc2)O1	TDP-43 yeast inh 14µM, FUS yeast rescue inconclusive
COC(=O)[C@]12C[C@H](CC(=O)NCCC(C)C)C(=O)N(Cc3ccccc3)C1=C[C@H](COCc1ccccc1)O[C@@H]2C	none (no result: TDP-43 yeast inh, aSyn rescue, Abeta yeast res, Akt phos inh)
O=[N+]([O-])c1nn(-c2ccc3c(c2)OCCO3)n(O)c1=NCc1ccc(F)cc1	none (no result: FUS yeast rescue)
O=[N+]([O-])c1nn(-c2ccc3c(c2)OCCO3)n(O)c1=NCCC1=CCCCC1	TDP-43 yeast inh 14µM
COC(=O)c1ccc(C2C=C(c3ccc(Cl)cc3)Nc3nc4ccccc4n32)cc1 (configuration not stated)	TDP-43 yeast inh 10µM (no result: aSyn rescue, Akt phos inh)
C#CCNC(=O)C1=C[C@@H](c2csc3ccccc23)C[C@@H](OCc2ccc(CO)cc2)O1	TDP-43 yeast inh 25µM
CCOC(=O)C(=O)/C(C#N)=C/Nc1ccccc1	none (no result: FUS yeast rescue)
COCCCNC(=O)CCc1c(C)nc2cc(-c3ccc(Cl)cc3)nn2c1C	TDP-43 yeast inh inconclusive (no result: aSyn rescue, Akt phos inh)
C#CCOCCOCCOCCNc1nc(N2CCN(C(=O)CCCCCCCCCCNC(=O)[C@@H](CCSC)n3cc(CCO)nn3)CC2)nc(N2CCN(C(=O)CCCCCCCCCCNC(=O)[C@@H]([C@H](C)O)n3cc(C)nn3)CC2)n1	FUS yeast rescue 7.94µM
CCc1sc(C(=O)Nc2nc(C)cs2)cc1C	TDP-43 yeast inh 20µM
CCCCC(=O)Nc1cccc(-c2nc3ccccc3s2)c1	none (no result: aSyn rescue, Akt phos inh)
Cc1cccc(Nc2nc(-c3ccccc3)nc3ccccc23)c1	TDP-43 yeast inh 25µM (no result: aSyn rescue, Akt phos inh)
CC1=CCC(C(=O)O)C(C(=O)Nc2nc3ccc(S(C)(=O)=O)cc3s2)C1 (configuration not stated)	Akt phos inh -120%, FUS yeast rescue inconclusive
O=C(COc1ccccc1F)N1CCc2ccccc2C1	TDP-43 yeast inh inconclusive
CCc1ccc2occ(CC(=O)Nc3c(C(=O)c4ccccc4)oc4ccccc34)c2c1	none (no result: aSyn rescue, Akt phos inh)
Cc1nc(Nc2ccccc2F)c2oc3ccccc3c2n1	TDP-43 yeast inh 2.5µM
COc1ccc(S[C@]2(C(=O)N3CCN(c4ncccn4)CC3)CC(=O)N(C(=O)CCc3ccccc3)[C@@H]2c2ccc(OC)cc2)cc1	none (no result: TDP-43 yeast inh, aSyn rescue, Abeta yeast res, Akt phos inh)
Cc1cc(C)cc(C(=O)NCC(=O)N2CCN(c3cccc(Cl)c3)CC2)c1	TDP-43 yeast inh 12.6µM
CCCN1C(=O)/C(=C/c2ccc(N3CCOCC3)cc2)NC1=S	none
Cc1ccc([C@@H]2CC=C(C(=O)O)[C@H](c3ccc(F)cc3)N2S(=O)(=O)c2ccccc2C)cc1	TDP-43 yeast inh 28µM
Cc1cc(C)nc(N(C#N)CCOc2ccc(Cl)cc2)n1	TDP-43 yeast inh 18µM
CC(=O)c1cccc(NC(=O)Cn2c(C)c3cnn(-c4ccccc4)c(=O)c3c2C)c1	none (no result: aSyn rescue, Akt phos inh)
Cc1ccc(OCC(=O)N2CCN(c3nnc(-c4ccc(C)cc4)c4ccccc34)CC2)cc1	TDP-43 yeast inh inconclusive, FUS yeast rescue inconclusive

Compound activity deposited in PubChem by National Center for Advancing Translational Sciences (NCATS).
